Vaccinia Venus – qHTS for Stage-Specific Inhibitors of Vaccinia Orthopoxvirus: Venus Reporter Primary qHTS; Vaccinia virus Venus reporter expression, fluorescence; Potency, µM (top dose mostly 36.5 µM), without a hit: top-dose activity change, negative = inhibition, hits mostly inhibitors; 330,000 tested, 0.46% active; AID 720580, 2013; calls by dose curve; tested in A549 cells; note: nearly all actives have a fitted effect of over 30% in size
FMDV antiviral – High Throughput Screening for Foot and Mouth Disease Virus Antivirals | FMDV antiviral cell-based qHTS | 410,000 tested, 1.2% active | Potency, µM (series often up to 57.9 µM), for the others: at the highest dose activity change, negative = inhibition, hits mostly inhibitors; calls by dose curve; tested in HEK293T cells; note: read-out not given here; nearly all actives have a fitted effect of over 45% in size
MARV entry inh – qHTS for inhibitors of binding or entry into cells for Marburg Virus; Marburg virus pseudotyped entry inhibition, cell reporter; Potency, µM (highest dose often 37.8 µM), inactives show at the top dose activity change, negative = inhibition, usual class: inhibitors; 300,000 tested, 1.8% active; AID 540276, 2011; calls by dose curve; tested in HEK293 cells
Vaccinia mCherry – qHTS for Stage-Specific Inhibitors of Vaccinia Orthopoxvirus: mCherry Reporter Primary qHTS; Vaccinia virus mCherry reporter infection, fluorescence; Potency, µM (series often up to 36.5 µM), for the others: at the top dose activity change, negative = inhibition, usual class: inhibitors; 310,000 tested, 0.63% active; AID 720579, 2013; calls by dose curve; tested in A549 cells; note: nearly all actives have a fitted effect of over 35% in size
Lassa entry inh – qHTS for Inhibitors of binding or entry into cells for Lassa Virus; Lassa virus pseudotype entry inhibition, cell reporter; Potency, µM (titrated, usually from 37.9 µM), without a hit: at the top dose activity change, negative = inhibition, most hits filed as inhibitors; AID 540256, 2011; 300,000 tested, 1.2% active; calls by dose curve; tested in HEK293 cells; note: nearly all actives have a fitted effect of over 50% in size
Starred values were filed as active, the others as inactive; i = inactive; u = inconclusive; x = no result shown; ! = a repeat was not active; [ ] = remark or other dose. A selection: hits, their analogues and other compounds. The true share with any hit is near 3.2%. % is set by controls: 0 for no effect and ±100 for the full control effect; potency is the fitted concentration of half-maximal effect.

SMILES	Vaccinia Venus	FMDV antiviral	MARV entry inh	Vaccinia mCherry	Lassa entry inh
CC(C)Cn1c(/C=C/c2ccccc2)nc2ccccc21	u	-4%	u	-11%	-6%
Cc1ccc(Cl)cc1N(CC(=O)N1CCOCC1)S(C)(=O)=O	x	4%	x	x	x
CN(CC(=O)Nc1ccccc1Br)CC(=O)Nc1ccccc1-c1ccccc1	x	-28%	x	x	x
Oc1ccccc1/C=N/Nc1nccnc1Cl	x	38%	u	x	13µM*
COc1ccc(Nc2ncnc3scc(-c4ccc(OC)cc4)c23)cc1	-29%	u	7.3µM*	u	u
O=C(c1cccc(-c2ccco2)c1)N1CCCC(N2CCN(c3ccc(F)cc3)CC2)C1 (configuration not stated)	-17%	35µM*	-31%	-6%	u
C#CCN1C(=O)[C@]2(O[C@H](COc3ccccc3)CC3=CCCC32)c2c(Br)cccc21 (some centres not stated)	x	x	8%[14.2 µM]	x	x
Cc1cnc(C)c(-c2cccc3c2OC(CNC(=O)CN2C(=O)c4ccccc4C2=O)C3)n1 (configuration not stated)	-14%	1%	x	i	x
COc1ccccc1N1CCN(c2nc(C)nc3c2oc2ccccc23)CC1	x	28µM*	u	x	u
CC(C)OP(=O)(OC(C)C)C(Nc1cccc(C(=O)O)c1)c1ccccc1 (configuration not stated)	-18%	8.9µM*	-5%[46.1 µM]	-10%	8%
COc1ccc(C2CC3(CC(C)(C)NC(=S)N3)Oc3cc(O)cc(C)c32)cc1 (configuration not stated)	-17%	-6%	u	i	u
COc1ccc(CN2CCN(Cc3cc(=O)oc4cc(C)ccc34)CC2)c(OC)c1OC	-7%	-2%	14µM*	-13%	-22%[46.1 µM]
Cc1cccc(-c2noc(CN(C3CCCCC3)S(=O)(=O)c3ccc(F)cc3)n2)c1	-9%	10%	12%[46.1 µM]	-4%	1%[46.1 µM]
O=C(NC(Cc1c[nH]c2ccccc12)C(=O)Nc1ccc(F)cc1)c1cccs1 (configuration not stated)	13%	-17%	u	u	1.4µM*
CC[C@]1(C(=O)OC)[C@H]2C(=O)N(C)C(=O)[C@H]2[C@H]2CN=C(SCC3CC3)N21	-8%	-14%	x	-15%	x
O=S(=O)(Nc1nc2ccccc2nc1Nc1cccc(S(=O)(=O)N2CCCCC2)c1)c1ccccc1	u	u	u	11µM*	u
CC(C)NC(=O)c1ccc(Cn2c(SCC(N)=O)nc3ccccc3c2=O)cc1	1%	-13%	x	-2%	11%[46.1 µM]
Cc1ccc(N(C(=O)c2sc(C)nc2C)C(C(=O)NCc2ccco2)c2ccccc2)cc1 (configuration not stated)	-16%	x	u	i	7.3µM*
Cc1nnsc1C(=O)NCC1Cc2cccc(-c3ncccn3)c2O1 (configuration not stated)	-2%	-15%	x	-9%	x
COc1cc2c(cc1OC)-c1cc(NC3CCCCCCC3)nc(=O)n1CC2	-27%	0%	u	-15%[1.46 µM]	14µM*
Cn1c(COc2ccccc2O)[n+](C)c2ccccc21	-10%	0%	x	i	x
CCC(C)NCCOCCOc1ccc(Cl)c(C)c1C (configuration not stated)	u	u	u	-13%	u
O=C(OCC(=O)N1CCCC1)c1cc([N+](=O)[O-])ccc1Cl	17%	10µM*	9%[46.1 µM]	-11%	16%[46.1 µM]
COc1ccc(CNc2ccnc(-c3ccccc3OC)n2)c(OC)c1	x	-16%	x	x	x
CCOc1ccc(/C=C/C(=O)c2ccccc2)cc1OC	-15%	-15%	-9%	-15%	8%
SMILES	Vaccinia Venus	FMDV antiviral	MARV entry inh	Vaccinia mCherry	Lassa entry inh
O=C1c2ccccc2C(=O)C12OC2c1ccc(Cl)cc1Cl (configuration not stated)	0%	28µM*	u	-14%	12%
Cc1nc([N+](=O)[O-])c(NCCO)n1Cc1ccccc1	-10%	-17%	10%[46.1 µM]	i	-23%
COC(=O)N[C@@H](C=Cc1ccco1)[C@]1(C(=O)OC)CCCC1=O	x	x	3%[14.2 µM]	x	x
c1ccc2c(NCCc3c[nH]c4ccccc34)c3ccccc3nc2c1	8.9µM*	u	x	u	x
CCc1ccc(C(=O)NNc2ccccc2F)cc1	-3%	66%	4.5µM*	u	u
Cc1ccc(OCCCCCCN2CCNCC2)c(Br)c1	-26%	-19%	13µM*	-12%	u
Cc1ccc(C(=O)N2CCC(c3c[nH]c4ccccc34)(c3c[nH]c4ccccc34)CC2)cc1	-11%	u	u	-21%	u
Cc1ccccc1-c1cccc(CN2CCc3nnc(C(C)NC(=O)c4cccnc4)n3CC2)c1 (configuration not stated)	-11%	-5%	x	-19%	x
COCCn1c(=O)[nH]c2cc(C(=O)N3CCN(c4ccc(Cl)cc4)CC3)ccc2c1=O	-2%	16µM*!	u	u	21%[46.1 µM]
O=C(Nc1ccc2nc(SCC(=O)N3CCOCC3)sc2c1)c1ccc(F)cc1	-19%	-16%	u	-11%	19%[46.1 µM]
Cc1cccc(C(=O)Nc2sc3c(c2C(=O)NC(C)C)CCCC3)c1	-18%	u	x	-28%	-9%[46.1 µM]
Cc1onc(-c2ccccc2)c1C(=O)Nc1cc(C(F)(F)F)ccc1N1CCOCC1	u	-26%	u	u	u
N#Cc1ccc(CN2CCN(C(=O)c3ccc(S(=O)(=O)N4CCCCCC4)cc3)CC2)cc1	x	14µM*	x	x	x
CC(=O)NC1=NN(C(C)=O)C(C)(c2ccc(C)o2)S1 (configuration not stated)	-12%	20%	5%[46.1 µM]	-5%	-22%[46.1 µM]
COc1ccc(C(=O)/C=C/c2ccccc2)c(OC)c1	u	-17%	x	u	x
O=C(O)c1ccc(N/N=C/c2ccc(-c3ccc(Br)cc3)o2)cc1	u	2%	u	11µM*	u
O=C1CN(C(=O)COC(=O)c2ccc(Br)o2)c2ccccc2N1	x	-3%	x	x	x
COc1ccc(C(NC(C)=O)c2cc(Cl)c3cccnc3c2O)cc1OC (configuration not stated)	u	-17%	u	u	2.8µM*
O=C(NC[C@H](O)c1ccccc1)c1ccccc1	x	39%	x	x	x
COc1ccc(S(=O)(=O)N2c3ccccc3OCC2c2ccccc2)cc1 (configuration not stated)	x	13µM*	u	x	-23%
c1ccc(CC2=NCCN2)cc1	-13%	2%	x	i	x
COC(=O)C=C1CCC2C3CCC4=CC(=O)C(Br)CC4(C)C3C(=O)CC12C (configuration not stated)	-12%	u	11µM*	-5%	u
O=C(O)c1ccccc1-c1oc2cc(O)ccc2c(=O)c1Oc1ccccc1	x	0%	x	x	x
CCN(CC)CCCN(C(=O)c1ccco1)c1nc(-c2ccc(C)cc2)cs1	-5%	2%	8.9µM*	u	u
